Screens as filed in PubChem.
Shown are actives, neighbours in structure and some others; about 19% of the full set was active somewhere.
HT1080 IDH1KD tx – kills HT-1080 cells with IDH1 knockdown. Potency, µM (series often up to 46.1 µM), for the others: at the top dose activity, negative = toxicity, usual class: cytotoxic. HT-1080 IDH1 knockdown viability, ATP luminescence, 48 h. 360,000 tested, 2% active;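 further: 0% = DMSO wells and -100% = cell-free medium wells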
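HT-1080-IDH1KD cells (IDH1 knocked down), 750/well in RPMI with 5% FBS, treated with compound 48 h at 37 degrees C. Viability by CellTiter-Glo luminescence, normalised to DMSO and no-cell wells; concentration-response curves classed.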
KB-3-1 cytotox – kills parental KB-3-1 adenocarcinoma cells; Potency, µM (doses to about 46.1 µM), usual class: cytotoxic; 400,000 tested, 1.4% active; AID 1347075; KB-3-1 viability, CellTiter-Glo ATP luminescence, 72 h; further: nearly all actives have a fitted effect of over 60% in size
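Here the drug-naive KB-3-1 line serves as comparator for MDR sub-line selectivity; cells received compound titrations, 72 h at 37 °C, then CellTiter-Glo readout.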
DT40 TDP1 no CPT – qHTS for Inhibitors of human tyrosyl-DNA phosphodiesterase 1 (TDP1): qHTS in cells in absence of CPT | DT40 Tdp1-/- hTDP1 cells, no CPT, ATP luminescence, 48 h | Potency, µM (top dose mostly 46.2 µM), inactives show at the highest dose activity change, negative = growth inhibition, most hits filed as inhibitors | 420,000 tested, 15% active | AID 686978, 2013; further: nearly all actives have a fitted effect of over 55% in size
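Chicken DT40 Tdp1-/- cells stably complemented with human TDP1 were seeded at 400 cells/well with DMSO in place of 20 nM camptothecin. After compound pinning, cells grew at least 48 hr at 37 °C; viability read by CellTiter-Glo luminescence.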
HT1080NT lethal – kills 2HG-producing HT-1080-NT fibrosarcoma cells. Potency, µM (top dose mostly 46.1 µM), for inactives: at the top dose activity, negative = less viability, most hits filed as cytotoxic. HT-1080-NT fibrosarcoma viability, CellTiter-Glo ATP luminescence, 48 h. AID 686970. 360,000 tested, 1.6% active;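 further: NT is the 2HG producing partner of a matched IDH1 knockdown line; 0% = DMSO-treated cells and -100% = media-only wells without cells; nearly all actives have a fitted effect of over 55% in size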
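Toxicity toward the 2HG-producing NT line was scored as %Activity, normalised to DMSO and no-cell wells, from CellTiter-Glo luminescence after 48 hours' treatment.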
DT40 TDP1 CPT – growth inhibition of DT40 Tdp1-/-;hTDP1 cells with camptothecin (screen for TDP1 inhibitors); 420,000 tested, 12% active; AID 686979; Potency, µM (highest dose often 46.2 µM), inactives show at the highest dose activity change, negative = growth inhibition, most hits filed as inhibitors; chicken DT40 Tdp1-/-;hTDP1 cells + 20 nM CPT, ATP luminescence, 48 h; further: nearly all actives have a fitted effect of over 55% in size
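Chicken DT40 Tdp1-/- cells complemented with human TDP1, 400 cells/well, exposed to compounds plus 20 nM camptothecin for at least 48 h at 37 C; viability read as ATP content by CellTiter-Glo luminescence.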
KB-V1 cytotox – kills drug-selected multidrug resistant KB-V1 cells; KB-V1 MDR cells viability, CellTiter-Glo, 72 h; Potency, µM (top dose mostly 46.1 µM), actives largely listed as cytotoxic; 400,000 tested, 3.4% active; further: nearly all actives have a fitted effect of over 60% in size
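KB-V1 cells (P-gp-expressing MDR subline of KB-3-1) in phenol-red-free DMEM with 10% FBS were exposed to library compounds over a concentration series for 72 h at 37 degrees C. Viability read by CellTiter-Glo luminescence; concentration-effect curves fitted after normalization.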
The depositor's hits bear a star; i = inactive; u = inconclusive; x = no result shown; [ ] = another dose, or the depositor's remark. The call rests on the fitted dose curve; in most records, active means well fitted curve in the direction sought with a large enough effect; inconclusive means small, poorly fitted or top-dose-only effect, or another doubt; inactive means no such curve, though single readings can be large; an effect the other way counts as inactive or inconclusive. Unless noted, on the % scale 0 is the no-effect control and ±100 the full control effect; potency means the concentration at half of the fitted maximal effect.

SMILES	HT1080 IDH1KD tx	KB-3-1 cytotox	DT40 TDP1 no CPT	HT1080NT lethal	DT40 TDP1 CPT	KB-V1 cytotox
CCC(c1nc2ccccc2[nH]1)N(Cc1cccnc1)C(=O)c1cc(-c2ccccc2)on1 (stereo unspecified)	-1%	i	18µM*	0%	u	i
COc1ccc(NC(=O)Cn2c(=O)oc3cc(S(=O)(=O)N4CCCC4)ccc32)c(OC)c1	1%	i	u	-11%	u	i
COc1cc(C(=O)NCCN2C(=O)S/C(=C\c3cccs3)C2=O)cc(OC)c1OC	u	i	16µM*	-24%	u	u
COc1ccc(C(N)c2csc(NC(=O)Nc3ccccc3C(C)(C)C)n2)cc1 (stereo unspecified)	u	i	u	u	u	i
COc1ccc(C(=O)c2ccccc2CN2C(=O)c3ccccc3C2=O)cc1	5%	i	-21%	-1%	u	16µM*
COc1ccccc1NC(=O)CN1C(=O)CC(c2ccc(C)c(C)c2)=Nc2ccccc21	x	i	23µM*	x	23µM*	16µM*
COc1ccc(CNC(=O)C2CCN(S(=O)(=O)c3ccc(-c4nn[nH]n4)cc3)CC2)cc1	7%	i	-12%	0%	-5%	i
CC(C)OCCCNc1ncnc2c1nc1n2CCCC1	11%	i	-3%	0%	-23%	i
Cc1c(CCOC(=O)CC23CC4CC(CC(C4)C2)C3)sc[n+]1CC(=O)c1ccc(Br)cc1	u	i	26µM*	u	u	i
O=c1[nH]c(=O)c2[nH]c(=S)[nH]c2[nH]1	22%	i	16%	u	-25%	i
COc1cc(C)ccc1OCCCOc1ccccc1Br	18%	i	-22%	6%	-10%	i
CSc1nc(-c2ccccc2)c(-c2ccccc2)[nH]1	-17%	u	u	-10%	-17%	12µM*
COc1ccc(Cl)cc1NC(=O)CN(C)C(=O)Cc1ccc2c(c1)CCC2	-24%	i	u	-7%	u	i
O=C(NC1CCOCC1)C1CCC(=O)N(Cc2cccc(C(F)(F)F)c2)C1 (stereo unspecified)	13%	i	-5%	17%	-10%	u
Cc1cc(C)c2c(-n3cccc3)c(C(=O)NCCc3ccc(Cl)cc3)sc2n1	x	x	u	x	-16%	x
Cc1ccc(NC(=O)c2cc(-c3ccccc3O)n[nH]2)cc1Cl	16%	i	0%	20%	7%	u
CCc1cc2c(N3CCN(c4ccccc4)CC3)ncnc2s1	-19%	i	12µM*	-22%	13µM*	u
COC(=O)c1sc2ccccc2c1-n1cccc1C(=O)C(=O)Nc1ccc(F)cc1	-1%	i	-26%	-3%	14%	i
O=C(NCc1cc(Cl)cc(Cl)c1)c1ccc2nc([C@H]3C[C@H](O)[C@@H](CO)O3)[nH]c2c1	11%	i	-5%	0%	-2%	i
COc1ccccc1CNC(=O)COC(=O)c1cc(S(=O)(=O)N2CCOCC2)ccc1Cl	1%	i	u	1%	-8%	i
OC(COCc1ccc(Cl)cc1)CN1CCCCC1 (stereo unspecified)	-1%	i	-1%	-3%	5%	u
CCN(CC)c1ccc(NS(=O)(=O)c2cc3[nH]c(=O)c(=O)[nH]c3cc2C)c(C)c1	x	i	u	x	u	u
O=C(c1cccc(Cl)c1)N1CCC2CC1c1cc(N3CCOCC3)ccc12 (stereo unspecified)	3%	i	u	8%	u	i
CC1CN(Cc2cccn2-c2ncccn2)Cc2cc(Cl)ccc2O1 (stereo unspecified)	x	x	u	x	14%[9.04 µM]	x
COc1cc(/C=C/c2nc(C#N)c(N3CCC(C)CC3)o2)cc(OC)c1OC	x	x	7.3µM*	x	10µM*	x
SMILES	HT1080 IDH1KD tx	KB-3-1 cytotox	DT40 TDP1 no CPT	HT1080NT lethal	DT40 TDP1 CPT	KB-V1 cytotox
Cc1ccc(OCCCCN(C)Cc2ccccc2)c(Br)c1	u	i	18µM*	u	23µM*	i
CN(C)S(=O)(=O)N1CCC(Oc2ccc(C(=O)NC3Cc4ccccc4C3)cc2)CC1	0%	u	16µM*	-3%	u	u
CCOc1cc(CNc2ccc(N3CCCC3)cc2)cc(Cl)c1OC	u	u	3.7µM*	u	2.9µM*	u
CN(Cc1ccccc1)c1ccc2cc(S(=O)(=O)N3CCCCC3)ccc2n1	x	i	9.2µM*	x	10µM*	u
CCc1ccc([C@@H]2CC(=O)[C@@H]3CN(S(=O)(=O)c4ccc(Cl)cc4)[C@H](c4ccc(C)cc4)C[C@@H]3N2S(=O)(=O)c2ccc(C)cc2)cc1	17%	i	-14%	13%	-5%	i
CCc1ccc2oc(-c3ccc(C)c(NC(=O)c4cc([N+](=O)[O-])ccc4N4CCOCC4)c3)nc2c1	x	i	u	x	u	i
COc1cc(NC(=O)c2ccccc2-c2ccccc2)cc(OC)c1	2%	i	u	5%	u	12µM*
CCCCC1=CC2=CC(=O)C(C)(OC(=O)CC)C(=O)C2=CN1CCc1ccccn1 (stereo unspecified)	-17%	i	-4%	1%	-5%	i
Cc1ccc(NC(=O)Nc2nc3ccccc3s2)cc1NC(=O)Nc1nc2ccccc2s1	-1%	i	13µM*	3%	u	i
Cc1ccccc1CN(C)CC(=O)Nc1ccccc1-c1ccccc1	0%	i	u	9%	-18%	u
CCN(CC(=O)Nc1ccccc1OC)CC(=O)Nc1ccccc1-c1ccccc1	7.3µM*	21µM*	9.2µM*	15µM*	7.3µM*	8.2µM*
CCOc1ccc2nc(NC(=O)CS(=O)(=O)c3ccc(Cl)cc3)sc2c1	x	u	16µM*	x	u	i
COc1ccccc1CNCc1ccc(OC)c2ccccc12	-58%	i	16µM*	15µM*	u	u
COc1ccc(-n2c3c(c(=O)[nH]c2=O)C(NC(=O)c2ccccc2Cl)(C(F)(F)F)C(=O)N3)cc1 (stereo unspecified)	x	i	1%	x	15%	i
CC(C)c1ccc(NC(=O)c2cc3c(=O)oc4ccccc4c3s2)cc1	x	x	-15%	x	-1%	x
COCc1nc2ccccc2n1CCOc1cccc(C)c1	x	i	u	x	u	i
Cc1cccc(NC(=O)CNC(=O)CSc2ncccn2)c1C	4%	i	5%	2%	11%	i
O=C(CCC(=O)c1cccs1)NNC(=O)c1ccccc1Cl	14%	i	22%	8%	1%	u
